Compound activity: PubChem, Sanford-Burnham Center for Chemical Genomics
The list is not random: actives were taken first. Their share in the collection is about 3%.
SENP8 block-1 – human SENP8 protease inhibitors, primary screen, biochemical, fluorescence, Nedd8 protein substrate, uHTS; Sentrin-specific protease 8 (Homo sapiens), Q96LD8; inhibition, % at 20 µM; 360,000 compounds, 0.64% hits; recombinant SENP8; in the data active = inhibition mostly above about 40%, no sharp cut-off; inactive = mostly below about 27%
Target sequence (Q96LD8 whole entry, looked up): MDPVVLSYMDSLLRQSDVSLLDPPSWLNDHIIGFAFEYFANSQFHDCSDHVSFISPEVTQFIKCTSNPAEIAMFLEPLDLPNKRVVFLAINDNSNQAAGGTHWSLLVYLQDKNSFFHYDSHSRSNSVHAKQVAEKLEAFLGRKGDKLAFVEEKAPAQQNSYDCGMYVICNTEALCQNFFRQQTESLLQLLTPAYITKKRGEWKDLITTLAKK
SENP6 inh – SENP6 protease inhibitors, primary screen, biochemical, luminescence, uHTS. 330,000 compounds, 1.8% hits. Recombinant SENP6 catalytic domain, aminoluciferin luminescence. inhibition, % at 10 µM;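 active = inhibition above about 50% at the single tested dose, limit read from the data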;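 also: plate controls were DMSO wells with enzyme for no effect and DMSO wells lacking enzyme for full effect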
SENP7 inh – SENP7 protease inhibitors, primary screen, biochemical, luminescence, uHTS. inhibition, % at 5 µM. 330,000 compounds, 1.5% hits. recombinant SENP7, Z-RLRGG-aminoluciferin luminescence, 40 min;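 active = inhibition above about 50% at the single test dose, limit read from the data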;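 also: plate controls were DMSO with enzyme for no effect and no enzyme buffer wells for full effect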
Target sequence (Q9BQF6 706-1050 limits assumed): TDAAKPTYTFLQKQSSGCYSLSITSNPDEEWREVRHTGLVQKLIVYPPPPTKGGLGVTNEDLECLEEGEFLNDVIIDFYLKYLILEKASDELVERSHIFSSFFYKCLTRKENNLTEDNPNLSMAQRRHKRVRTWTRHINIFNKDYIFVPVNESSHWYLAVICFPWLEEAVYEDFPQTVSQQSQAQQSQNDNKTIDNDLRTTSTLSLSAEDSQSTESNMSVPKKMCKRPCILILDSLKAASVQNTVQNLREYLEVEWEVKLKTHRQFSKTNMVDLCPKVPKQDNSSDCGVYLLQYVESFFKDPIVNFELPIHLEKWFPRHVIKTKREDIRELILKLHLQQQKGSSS
PPC-1+TRAIL kill – compounds killing PPC-1 cancer cells with TRAIL present, primary screen, TRAIL potentiator project, ATPLite luminescence, uHTS | cell killing (% activity), % at 4 µM or 5 µM | 220,000 compounds, 0.41% hits | AID 1443, 2008 | PPC-1 cells + TRAIL, ATPLite viability luminescence;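 active = cell killing above 50% in the first pass at 4 µM, then a duplicate retest at 5 µM averaging 50% or more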;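 also: plate controls were cells with TRAIL plus DMSO for no effect and medium-only wells lacking cells for full effect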
SENP8 block-2 – SENP8 protease inhibitors, primary screen, biochemical, luminescence; purified SENP8, Z-RLRGG-aminoluciferin cleavage; inhibition, % at 10 µM; 330,000 compounds, 1.2% hits; AID 2540, 2010; in the data active = inhibition above about 50%
C8 TRAIL sens – viability loss with TRAIL in NB7+C8 cells, primary screen, TRAIL sensitizer project, cell-based, ATPlite luminescence | 360,000 compounds, 1% hits | inhibition (viability loss, TRAIL sensitization), % at 10 µM;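 active = compounds causing at least 50% loss of cell viability in the single-dose screen, relative to plate controls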
SENP8 inh conf – human SENP8 protease inhibitors, confirmation, biochemical, Nedd8 protein substrate, single concentration | 1,400 compounds, 15% hits | shares compounds with SENP8 block-1 | purified SENP8, Nedd8-AMC/pro-Nedd8 cleavage fluorescence, 30 min | inhibition, % at 25 µM; in the data active = inhibition mostly above about 39%, no sharp cut-off; inactive = mostly below about 34%
* = called active by the depositor; / = not tested or not shown.

SMILES | SENP8 block-1 | SENP6 inh | SENP7 inh | PPC-1+TRAIL kill | SENP8 block-2 | C8 TRAIL sens | SENP8 inh conf
CCC(CO)Oc1cc(NCc2cccc(C)c2)c2ncn(C(C)C)c2c1 (stereo not drawn) | 42* | -5 | 10 | / | 3 | 8 | 54*
COc1ccc(NCc2nnc(SCC(=O)Nc3ccccc3OC)o2)cc1 | 46* | -4 | -7 | 5 | 2 | -9 | 37
CCCCC(CC)CO (stereo not drawn) | 18 | -13 | -6 | / | 5 | 4 | /
CN(C)c1ccc(NC(=O)c2ccc(Cn3cc([N+](=O)[O-])cn3)cc2)cc1 | 44* | -10 | 2 | -2 | 7 | 5 | 39
Cc1ccc(C(=O)O/N=C\c2ccc(N3CCCCC3)c([N+](=O)[O-])c2)cc1 | 48* | -13 | -6 | 7 | 3 | 2 | 13
COC/C=C/C1=CC2=CC(=O)C(C)(OC(=O)c3cnc4ccccc4n3)C(=O)C2=CN1CCCOC(C)C (stereo not drawn) | 44* | 9 | -9 | 12 | -11 | 6 | 34
COc1ccc2ccccc2c1C1CC(=O)N2CN(C3CCCCC3)CSC2=C1C#N (stereo not drawn) | 75* | 0 | -4 | 16 | -2 | 9 | 9
O=C1c2c(O)cc(O)cc2O[C@H](c2ccc(O)cc2)[C@H]1O | 62* | -13 | 1 | / | -16 | -9 | 21
c1ccc(-c2ccc(C(c3ccccc3)n3ccnc3)cc2)cc1 (stereo not drawn) | 12 | / | / | 6 | / | 12 | /
C[C@H](CCC(=O)O)[C@H]1CC[C@H]2[C@@H]3CC[C@@H]4C[C@H](O)CC[C@]4(C)[C@H]3CC[C@]12C | 64* | 4 | -7 | / | 4 | -7 | 13
Cn1c2ccccc2c2nnc(NN)nc21 | 77* | 17 | -11 | -19 | 4 | 1 | 38*
Cc1ccc(S(=O)(=O)NC2CC2)cc1[N+](=O)[O-] | 5 | -3 | 9 | / | -14 | -1 | /
CCOC(=O)C1C2C=CC3(CN(Cc4cccs4)C(=O)C13)O2 (stereo not drawn) | 45* | -1 | -5 | 4 | 2 | 2 | 6
O=C(Nc1nc2ccccc2n1CCN1CCCC1)C1CCCCC1 | 22 | -15 | -8 | 10 | -6 | 14 | /
CSc1cccc(NC(=O)/C=C/c2ccco2)c1 | -23 | -4 | -4 | -10 | -6 | 6 | /
CCOC(=O)C1=C(O)/C(=C/c2ccc(-c3ccccc3C(=O)O)o2)SC1=Nc1ccc(C)cc1 | -129 | / | / | / | / | 9 | /
CCN(CC(=O)Nc1ccc(N2CCOCC2)cc1)C(=O)Cc1ccccc1 | -5 | -5 | -2 | / | -7 | -5 | /
O=C(O/N=C\c1ccc(N2CCCCC2)c([N+](=O)[O-])c1)c1cccc(Cl)c1 | 59* | 1 | 7 | 24 | -1 | 18 | 15
Cc1cc(=O)[nH]c(N/N=C/C(C)c2ccccc2)n1 (stereo not drawn) | 47* | -16 | 4 | -1 | 0 | -5 | 0
Cc1ccc(NC(=O)c2sc(N)nc2-c2ccc([N+](=O)[O-])cc2)c(C)c1 | 45* | -3 | -13 | 1 | -7 | 2 | 11
CC1CCc2nc(NC(=O)Nc3ccc4c(c3)OCO4)sc2C1 (stereo not drawn) | 42* | -8 | 2 | 36 | 2 | 19 | 9
Nc1cc(Cl)nc(N/N=C/c2ccccc2[N+](=O)[O-])n1 | 52* | -10 | 6 | 0 | 9 | 6 | 29
O=C(Oc1ccccc1[N+](=O)[O-])c1cccnc1 | 46* | -1 | 0 | -8 | -2 | -9 | 12
Cc1ccc(-c2cc(C(=O)NCc3ccccn3)c3ccccc3n2)cc1 | -228 | -12 | 3 | 29 | 2 | 21 | /
Oc1ccc(-c2cc(-c3ccc(O)cc3)nc(-c3ccccc3)n2)cc1 | -76 | -27 | 2 | / | -7 | -9 | /
SMILES | SENP8 block-1 | SENP6 inh | SENP7 inh | PPC-1+TRAIL kill | SENP8 block-2 | C8 TRAIL sens | SENP8 inh conf
COc1cccc(C(=O)Nc2nc(-c3ccncc3)cs2)c1 | -15 | 1 | 7 | 18 | -4 | 4 | /
O=C(Nc1cccc(F)c1)c1ccc(-c2cccnc2)c2ccoc12 | 0 | / | / | / | / | 41 | /
O=C(NC1C(=O)NNC1c1ccccc1)c1ccccc1 (stereo not drawn) | 55* | 14 | -5 | 10 | -5 | -11 | 17
Cc1c([N+](=O)[O-])cc(C(=O)Oc2cccc(C(=S)N3CCOCC3)c2)cc1[N+](=O)[O-] | 22 | 0 | 4 | 7 | -2 | 5 | /
NC(=S)n1[nH]c(-c2ccc([N+](=O)[O-])cc2)c(N=Nc2cccc(Cl)c2)c1=O | 34 | 10 | -8 | 21 | 1 | 46 | /
Cc1ccc(NC(=S)N2CCN(S(=O)(=O)c3ccc(F)cc3)CC2)cc1 | 9 | -12 | 3 | / | 5 | -7 | /
CN(c1ncc(C(F)(F)F)cc1Cl)N1C(=O)c2cccc([N+](=O)[O-])c2C1=O | 6 | 4 | -4 | 12 | -3 | -1 | /
N#Cc1c(N)nc(SCc2ccncc2)c(C#N)c1-c1cccs1 | -62 | -9 | -3 | -3 | -7 | 22 | /
CC1=CC(C)(C)N2C(=O)C3(NCCc4c3[nH]c3ccccc43)c3cccc1c32 (stereo not drawn) | -2 | 2 | 15 | 11 | 9 | 0 | /
COc1ccc([C@@H]2[C@@H]3C(=O)N(C(C)(C)C)C(=O)[C@@H]3[C@]3(Cc4ccc(Cl)cc4)C(=O)N(c4cccc(F)c4)C(=O)N23)cc1 | 8 | 3 | -8 | / | 1 | -3 | /
CCCCn1c2ccc(F)cc2c2nnc(NN)nc21 | 71* | 11 | 3 | -7 | 0 | 2 | 15
C/C(=N/O)c1ccc2c(c1)OCCOCCOc1cc(/C(C)=N/O)ccc1OCCOCCO2 | -6 | -4 | -2 | -6 | 0 | -6 | /
O=C(Nc1ccnc(-c2ccncc2)n1)c1ccccc1Cl | 4 | -4 | -2 | 14 | 2 | -2 | /
Cc1ccc(C)c(NC(=S)/C(=C(\[O-])c2ccc(Cl)s2)[n+]2ccccc2)c1 | 69* | 38 | -1 | 8 | -2 | 1 | 41
CC(NC(=O)[C@H](NC(=O)[C@@H]1Cc2ccccc2CN1)c1ccccc1)c1ccccc1 (stereo partly drawn) | 41* | -5 | 2 | / | 4 | 0 | 9
CC(C)OCCCNC(=O)c1cn(C)c2ccc(S(=O)(=O)N(C)C3CCCCC3)cc2c1=O | 8 | -6 | -5 | / | 0 | -11 | /
COc1ccc(-c2csc(NC(=S)NC(=O)/C=C/c3ccco3)n2)cc1Br | 43* | -13 | -3 | 2 | -5 | -9 | 16
O=C(Nc1nccs1)C1CCCCN1S(=O)(=O)c1ccccc1 (stereo not drawn) | 45* | 14 | -6 | 22 | 1 | 6 | -1
CC(=O)Nc1ccc(N=c2cc([N+](=O)[O-])cc(Cl)n2O)cc1 | 51* | 2 | 18 | / | 16 | 4 | 28
Nc1c(C(=O)c2ccccc2)sc2nsc(SCCN3CCCC3)c12 | 44* | -12 | -3 | 10 | -8 | -5 | 13
